Assay outcomes: PubChem, National Center for Advancing Translational Sciences (NCATS)
The list is not random: actives were taken first. Their share in the collection is about 21%.
Cycloheximide cs: affects cycloheximide protein synthesis inhibition readout, counter-screen. AID 2314. max response, %. cell reporter, cycloheximide protein synthesis inhibition counterscreen. 300,000 tested, 12% active; in the data active = max response mostly above about 13%, no sharp cut-off; inactive = mostly below about 14%; note: read at 38.3 µM for the half of the compounds with a filed dose; 0% is about no effect
NS1 function inh: blocks influenza NS1 protein function; Potency, µM (highest dose often 46.1 µM), for the others: at the top dose activity, positive = more growth; 270,000 tested, 0.4% active; calls by dose curve; note: potency is the fitted concentration of half-maximal effect; actives are rising curves; nearly all actives have a fitted effect of over 50% in size
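Compounds were scored for reversing the slow growth caused by influenza A NS1 in S. cerevisiae, measured by optical density at 600 nm. Assay medium contained 2% galactose at pH 6.0; NS1-free yeast of the same strain were the positive control.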
SARS PLP yeast: blocks SARS-CoV papain-like protease in a yeast assay. S. cerevisiae expressing SARS-CoV PLpro, growth rescue. Potency, µM (highest dose often 32.9 µM), inactives show at the top dose activity, positive = growth rescue, hits mostly activators. 330,000 tested, 0.19% active. AID 485353; calls by dose curve; note: potency is the fitted concentration of half-maximal effect; 0% is about no effect; nearly all actives have a fitted effect of over 55% in size
Pf growth 96h: P. falciparum growth inhibition at 96 hour, primary screen for plastid delayed-death inhibitors. P. falciparum luciferase reporter growth, 96 h. Potency, µM (highest dose often 28.7 µM), inactives show at the top dose activity change, negative = inhibition, most hits filed as inhibitors. 320,000 tested, 6.9% active. AID 504834; note: potency is the fitted concentration of half-maximal effect; % is set by controls: 0 for no effect and ±100 for the full control effect
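Erythrocytes infected with luciferase-expressing P. falciparum were dispensed at 2% hematocrit and 0.05% parasitemia (final), then incubated with compounds 96 hours at 37 C in 5% CO2. Luminescence after detection reagent addition reported growth.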
Pf growth 48h: inhibits P. falciparum growth in the first generation, 48 h | 310,000 tested, 5.9% active | P. falciparum luciferase growth in erythrocytes, 48 h | Potency, µM (titrated, usually from 28.7 µM), for the others: at the highest dose activity change, negative = inhibition, hits mostly inhibitors | AID 504832; note: potency is the fitted concentration of half-maximal effect; % is set by controls: 0 for no effect and ±100 for the full control effect
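In quantitative HTS format, infected erythrocytes bearing luciferase-reporter parasites were treated for a single generation at 37 C. Luminescence after adding detection reagent served as the growth measure.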
Shiga toxin inh: blocks Shiga toxin action in Vero cells | inhibition, % at 38.7 µM | 290,000 tested, 9.2% active | Vero cells, Shiga toxin protein synthesis inhibition reporter | AID 2315; in the data active = inhibition mostly above about 28%, no sharp cut-off; inactive = mostly below about 43%; note: 0% is about no effect
An asterisk follows results filed as active. Unless noted, calls come from the whole dose curve; as a rule, active = well fitted inhibition curve with a large enough effect; inconclusive = small, poorly fitted or top-dose-only effect, or another doubt; inactive = no such curve, though single readings can be large or run the other way.

Screening O=C(COC(=O)Cc1ccccc1F)NC(=O)NC1CCCC1 returned SARS PLP yeast 0%.
Screening CCN1CCN(C(=O)C2CCN(c3nnc(-n4c(C)ccc4C)s3)CC2)CC1 returned Cycloheximide cs -4, NS1 function inh -4%, SARS PLP yeast -1%, Pf growth 96h inconclusive, Pf growth 48h 13% and Shiga toxin inh 13.
COc1cc(NS(=O)(=O)c2ccc(NS(=O)(=O)c3ccc(NC(C)=O)cc3)cc2)nc(OC)n1 was read as Cycloheximide cs -9, NS1 function inh 2%, SARS PLP yeast 10%, Pf growth 96h 29%, Pf growth 48h 21% and Shiga toxin inh -6.
For Cc1nn(C(C)C(=O)NCC2CCCO2)c(C)c1[N+](=O)[O-] (stereo unspecified) the results were Cycloheximide cs 1, NS1 function inh 0%, SARS PLP yeast 0%, Pf growth 96h -20%, Pf growth 48h -5% and Shiga toxin inh -9.
For COc1ccc2cc(-c3csc(-c4cccnc4)n3)ccc2c1 the results were Cycloheximide cs 26*, NS1 function inh inconclusive, SARS PLP yeast 0%, Pf growth 48h 54% and Shiga toxin inh 74.
CCOc1ccccc1C(=O)Nc1cc(Cl)ccc1O was read as Cycloheximide cs -1, NS1 function inh -86%, SARS PLP yeast -22%, Pf growth 48h 3.3µM* and Shiga toxin inh -5.
`CSc1ccccc1NC(=O)c1cccnc1` gave Cycloheximide cs 15*, NS1 function inh 4%, SARS PLP yeast -3%, Pf growth 96h 13%, Pf growth 48h 8% and Shiga toxin inh 11.
O=C(O)[C@@H](O)[C@@H](O)[C@H](O)[C@H](O)CO was read as NS1 function inh 12%, Pf growth 96h 8.5µM* and Pf growth 48h 6µM*.
Screening O=C(CCNC(=O)c1ccc(Br)cc1)NCCCSc1ccccc1 returned SARS PLP yeast -7%, Pf growth 96h 4% and Pf growth 48h -21%.
CN(C(=O)c1ccncc1)c1nnc(-c2cccnc2)s1 was read as Cycloheximide cs -3, NS1 function inh -1%, SARS PLP yeast -2%, Pf growth 96h inconclusive, Pf growth 48h 25% and Shiga toxin inh -3.
`CCC(=O)N1CCN(c2ccccc2NC(=O)c2ccc(-c3cccc([N+](=O)[O-])c3)o2)CC1` gave Cycloheximide cs 10, NS1 function inh 20%, SARS PLP yeast -8%, Pf growth 96h 5%, Pf growth 48h 8.3µM* and Shiga toxin inh -10.
`CCc1cc2c(=O)n(CC)c(SC(C)C(=O)Nc3c(C)n(C)n(-c4ccccc4)c3=O)nc2s1` (stereo unspecified) gave Cycloheximide cs -6, NS1 function inh 9%, SARS PLP yeast -8%, Pf growth 48h inconclusive and Shiga toxin inh -13.
For C[C@H]1C=CC(=O)O[C@H]1c1ccccc1 the results were Cycloheximide cs -3 and Shiga toxin inh 16.
Screening COn1c(=O)c(-c2cccs2)[n+]([O-])c2ccccc21 returned Cycloheximide cs 20*, NS1 function inh -91%, SARS PLP yeast -4%, Pf growth 96h 57%, Pf growth 48h 49% and Shiga toxin inh 49.
For O=C(c1cccc(OCc2ccccc2)c1)N1CCOCC1 the results were Cycloheximide cs 13*, SARS PLP yeast 1%, Pf growth 96h inconclusive, Pf growth 48h 52% and Shiga toxin inh 41.
Cc1ccc(C)c(-n2cc(CNC(C)Cn3cncn3)c(-c3ccccc3)n2)c1 (stereo unspecified) was read as Cycloheximide cs -1, NS1 function inh 1%, SARS PLP yeast 1%, Pf growth 96h inconclusive, Pf growth 48h 13µM* and Shiga toxin inh -17.
`COc1ccc2nc3cc(Cl)ccc3c(C#N)c2c1` gave Cycloheximide cs 1, NS1 function inh 0%, SARS PLP yeast -1%, Pf growth 96h inconclusive, Pf growth 48h inconclusive and Shiga toxin inh -4.
Screening O=C(Oc1ccc(-c2cn3c(n2)SCC3)cc1)c1ccccc1 returned Cycloheximide cs 12*, NS1 function inh -4%, SARS PLP yeast -5%, Pf growth 48h -16% and Shiga toxin inh 11.
Screening CCc1nc(SCc2ccccn2)[nH]c(=O)c1C returned Cycloheximide cs -2, NS1 function inh 3%, SARS PLP yeast 0%, Pf growth 96h 17%, Pf growth 48h 21% and Shiga toxin inh -5.
Screening COc1ccc(C(CNC(=O)c2cc3c(s2)CCC(C)C3)N2CCCC2)cc1 (stereo unspecified) returned SARS PLP yeast 3%, Pf growth 96h 4.1µM* and Pf growth 48h 9.3µM*.
Screening Cc1ccc(Nc2cc(C)c3ccc(O)cc3n2)cc1C returned Cycloheximide cs 43*, NS1 function inh -52%, SARS PLP yeast -1%, Pf growth 96h inconclusive, Pf growth 48h inconclusive and Shiga toxin inh 83*.
`CCNC(=S)N/N=C/c1sccc1C` gave Cycloheximide cs 6, SARS PLP yeast 1%, Pf growth 96h inconclusive, Pf growth 48h inconclusive and Shiga toxin inh 34*.
`CCOc1ccc(-c2nnn(CC(=O)NCc3ccc(C)cc3)n2)cc1` gave Cycloheximide cs 10, SARS PLP yeast -5%, Pf growth 96h 7.4µM*, Pf growth 48h 1% and Shiga toxin inh 18.
`Cc1cc(C)n(-c2nc(NCCCO)c3c4c(sc3n2)CCCC4)n1` gave Cycloheximide cs 18*, NS1 function inh -105%, SARS PLP yeast -3%, Pf growth 96h 58% and Shiga toxin inh 43.
For O=C(O)c1cc2nc3c(c(C(F)(F)F)n2n1)CCCC3 the results were Cycloheximide cs -3, NS1 function inh 1%, SARS PLP yeast 1%, Pf growth 96h 1%, Pf growth 48h 12% and Shiga toxin inh -4.
`Cc1ccccc1OCC(O)CN(Cc1ccccc1O)C1CCCCC1` (stereo unspecified) gave Cycloheximide cs -4, SARS PLP yeast 1%, Pf growth 96h 0.19µM*, Pf growth 48h 0.23µM* and Shiga toxin inh -3.
Screening COc1ccc(C(=O)NCCC(=O)NCc2cc(=O)n(C)c(=O)n2C)cc1 returned Cycloheximide cs -1, NS1 function inh 3%, SARS PLP yeast -7%, Pf growth 96h inconclusive, Pf growth 48h 22% and Shiga toxin inh -9.
Screening Cc1cccc(N(CC(=O)NCc2ccco2)C(=O)CCC(=O)Nc2ccccn2)c1C returned Cycloheximide cs 10, NS1 function inh -14%, SARS PLP yeast 3%, Pf growth 96h 1.9µM*, Pf growth 48h 0% and Shiga toxin inh 33.
